Laboratory results reported in PubChem BioAssay (EPA / NIEHS).
Results filed as inconclusive are left out. The source made the active and inactive calls. Rule for the calls, unless noted: active = hit-call score of the fitted dose curve at least 0.9, where 1 is the maximum; inactive = score below 0.9.

Columns and labels:
[1] = ACEA_ER_80hr: ACEA Biosciences xCELLigence Real-Time Cell Analysis on Estrogen Receptor Agonism for Proliferation (AID 2282667; active = hit-call score of the fitted dose curve at least 0.9, where 1 is the maximum); details: T47D proliferation, impedance (xCELLigence), 80 h
Summary of the method: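 T-47D cells monitored by electrical impedance (xCELLigence) with compound present throughout; 80 h timepoint, positive-direction fitting versus DMSO. Eight-point 1:4 dilutions from 100 uM final, duplicate plates.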

[2] = APR_HepG2_CellCycleArrest_24hr: Apredica 24-hour HepG2 Assay for Cell Cycle Arrest (AID 2282905); details: imaging, actives raise or lower the signal;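 note: cell cycle arrest scored as ratio of 2N to 4N nuclear DNA content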
Summary of the method: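 Step one: dose HepG2 with test compounds, 0.39–200 uM, 0.5% DMSO, 24 hr. Step two: fix, permeabilize, stain nuclei with Hoechst 33342. Step three: image six fields per well at 20x, quantify DNA content, fit bidirectionally relative to DMSO.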

[3] = APR_HepG2_NuclearSize_24hr: Apredica 24-hour HepG2 Assay for Nuclear Size (AID 2282907); details: high-content imaging, actives raise or lower the signal
Summary of the method: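 After fixation and permeabilization, 24-hr-treated HepG2 cells were stained with Hoechst 33342 and imaged on an ArrayScan (20x). Doses spanned 0.39–200 uM in duplicate. Nuclear diameter changes in either direction were fitted relative to 0.5% DMSO controls.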

[4] = APR_HepG2_CellLoss_24hr: Apredica 24-hour HepG2 Assay for Cell Loss (AID 2282908); details: high-content imaging;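 for AC50: fit in both directions so a hit may be cell loss or gain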
Summary of the method: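 Duplicate wells received compound at ten concentrations (0.39–200 uM; final DMSO 0.5% v/v). After fixation with formaldehyde, nuclei stained with Hoechst 33342 were imaged at 20x. Loss or gain of cell count was fitted relative to DMSO controls.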

[5] = APR_HepG2_MicrotubuleCSK_24hr: Apredica 24-hour HepG2 Assay for Microtubule CSK Stabilty (AID 2282909); details: HepG2 microtubule cytoskeleton imaging, actives raise or lower the signal
Summary of the method: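 Microtubule stability is scored from tubulin immunofluorescence in fixed HepG2 cells imaged at 20x. Cells receive ten compound concentrations up to 200 uM for 24 h; taxol and DMSO serve as positive and negative controls.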

[6] = APR_HepG2_MitoticArrest_24hr: Apredica 24-hour HepG2 Assay for Mitotic Arrest (AID 2282910); details: high-content imaging, actives raise or lower the signal
Summary of the method: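 High-content imaging of fixed HepG2 cells labeled with Hoechst 33342 and anti-phospho-histone H3, after 24 h treatment. Ten concentrations 0.39 to 200 uM in duplicate, final DMSO 0.5%; changes fitted both directions relative to DMSO.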

[7] = APR_HepG2_MitoMembPot_24hr: Apredica 24-hour HepG2 Assay for Mitochondrial Membrane Potential (AID 2282911); details: imaging, actives raise or lower the signal
Summary of the method: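 HepG2 cells exposed 24 h to 0.39–200 uM compounds in duplicate, 0.5% v/v DMSO final. MitoTracker Red CMXRos 250 nM loaded 30 min before formaldehyde fixation; high-content imaging at 20x, bidirectional fit versus DMSO.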

[8] = APR_HepG2_MitoMass_24hr: Apredica 24-hour HepG2 Assay for Mitochondrial Mass (AID 2282912); details: high-content imaging, actives raise or lower the signal
Summary of the method: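 Readout: fluorescence of MitoTracker Red CMXRos (250 nM, added 30 min pre-fixation) in fixed HepG2 cells imaged by HCS. Exposure lasted 24 hr at 0.39–200 uM; increases and decreases were both fitted relative to DMSO.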

[9] = APR_HepG2_CellCycleArrest_72hr: Apredica 72-hour HepG2 Assay for Cell Cycle Arrest (AID 2282914); details: high-content imaging, actives raise or lower the signal
Summary of the method: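 HepG2 cells exposed 72 h in duplicate to 0.39–200 uM compound, 0.5% DMSO final. Formaldehyde-fixed, Hoechst 33342-stained nuclei imaged at 20x, six fields per well; DNA content per valid cell quantified by cell-cycle image analysis, bidirectional fit versus DMSO.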

[10] = APR_HepG2_p53Act_24hr: Apredica 24-hour HepG2 Assay for p53 Activation (AID 2282913); details: high-content imaging, actives raise or lower the signal;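 note: p53 protein immunofluorescence averaged per cell in HepG2 with Hoechst nuclei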
Summary of the method: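 HepG2 cells exposed 24 h to compounds at 0.39–200 uM in duplicate, 0.5% v/v DMSO final; fixed, permeabilized, stained with anti-p53 antibody and Hoechst 33342; fluorescence imaging; bidirectional curve fit versus DMSO.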

Measured: AC50

OC[C@H]1O[C@@](CO)(O[C@H]2O[C@H](CO)[C@@H](O)[C@H](O)[C@H]2O)[C@@H](O)[C@@H]1O
not listed: [10]
inactive: all other assays above

O=c1[nH]cnc2c1ncn2[C@H]1CC[C@@H](CO)O1
active: [7] 0.039 µM
not listed: [6] | [9] | [10]
inactive: all other assays above

NC(=O)N1c2ccccc2C=Cc2ccccc21
active: [1] 69.5 µM
not listed: [6] | [9] | [10]
inactive: all other assays above

O=C(O)c1ccc2c(c1)nc(C(=O)NC1CCN(C3CC3)CC1)n2Cc1cc(-c2ccc(Cl)s2)on1
not listed: [9]
inactive: all other assays above

OCc1ccccc1
not listed: [6] | [10]
inactive: all other assays above

CCc1cccc(CC)c1N
not listed: [6] | [9]
inactive: all other assays above

CCCCOC(=O)c1ccccc1
not listed: [6]
inactive: all other assays above

NNC(=O)c1ccncc1
not listed: [6] | [9]
inactive: all other assays above

CC(C)CCCCCCOC(=O)C1CCCCC1C(=O)OCCCCCCC(C)C (centres undefined)
not listed: [6] | [10]
inactive: all other assays above

CCCCCCCCN(C)C
not listed: [6] | [9]
inactive: all other assays above

CCOc1ccc2[nH]cc(C(=O)NCc3ccccc3)c(=O)c2n1
active: [1] 69 µM
not listed: [6] | [10]
inactive: all other assays above

Cn1c(=O)c2[nH]cnc2n(C)c1=O
not listed: [6]
inactive: all other assays above

CCCCCCCCCC
not listed: [6] | [9]
inactive: all other assays above

NC(N)=O
not listed: [6] | [10]
inactive: all other assays above

CCCCCCOC(=O)CC(CC(=O)OCCCCCC)(OC(=O)CCC)C(=O)OCCCCCC
active: [1] 50 µM
not listed: [6] | [10]
inactive: all other assays above

O=C1CN(N=Cc2ccc([N+](=O)[O-])o2)C(=O)N1
inactive: [1] | [7] | [8]
active: [4] 33.6 µM | [10] 58.6 µM

CCCCCCCC1CCC(=O)O1 (centres undefined)
inactive: [1] | [4] | [7] | [8] | [10]

c1ccc2ncccc2c1
not listed: [6] | [9]
inactive: all other assays above

Nc1ccn([C@@H]2O[C@H](CO)[C@@H](O)[C@@H]2O)c(=O)n1
inactive: [1] | [5] | [7]
active: [2] 0.0387 µM | [3] 39.1 nM | [4] 0.149 µM | [8] 0.0391 µM | [9] 0.0618 µM

CCCCC(CC)C(=O)OCCOCCOCCOC(=O)C(CC)CCCC (centres undefined)
not listed: [6] | [9]
inactive: all other assays above

CCCc1ccccc1
active: [7] 61.3 µM
not listed: [6] | [9]
inactive: all other assays above

CC(C)c1nnc2ccc(-c3ocnc3-c3cc(F)ccc3F)cn12
inactive: [1] | [4] | [6] | [8] | [10]
active: [7] 0.0586 µM

OCCNCCO
not listed: [6] | [10]
inactive: all other assays above

C=CN1CCCC1=O
not listed: [6] | [9]
inactive: all other assays above

C[C@]12C=CC(=O)C=C1CC[C@H]1[C@@H]3C[C@@H](O)[C@](O)(C(=O)CO)[C@@]3(C)C[C@H](O)[C@@]12F
active: [1] 10.9 µM
not listed: [6]
inactive: all other assays above

Cc1ccc(S(=O)(=O)NC(=O)NN2CCCCCC2)cc1
not listed: [6] | [10]
inactive: all other assays above

c1ccc2cc3ccccc3cc2c1
active: [2] 106 µM | [4] 100 µM | [9] 110 µM
not listed: [6]
inactive: all other assays above

OC(CCl)CCl
not listed: [6] | [9]
inactive: all other assays above

CC[C@H](C)C(=O)O[C@H]1C[C@H](O)C=C2C=C[C@H](C)[C@H](CC[C@@H](O)C[C@@H](O)CC(=O)O)[C@H]21
not listed: [6] | [10]
inactive: all other assays above

OCCOCCOCCO
not listed: [6]
inactive: all other assays above

COc1cc(C(C)C)c2c(c1)S(=O)(=O)N(COc1cc(=O)n3cccc(OCCN4CCCCC4)c3n1)C2=O
inactive: [1] | [3] | [9]
active: [2] 17.7 µM | [4] 24.2 µM | [5] 15.8 µM | [7] 26.4 µM | [8] 29.1 µM

CCOC(N)=O
not listed: [6]
inactive: all other assays above
